# Compound activity deposited in PubChem BioAssay by National Center for Advancing Translational Sciences (NCATS).
# In the library only some 9.5% were active in any assay of this set; here they are far more common.
# Pf growth 48h: P. falciparum growth inhibition at 48 hours (one generation); P. falciparum luciferase growth in erythrocytes, 48 h; Potency, µM (titrated, usually from 28.7 µM), hits mostly inhibitors; hit rate 5.9% among 310,000; active means well fitted inhibition curve with a large enough effect; inconclusive means small, poorly fitted or top-dose-only effect, or another doubt; inactive means no such curve, though single readings can be large or run the other way
#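 A one-generation exposure of luciferase-tagged malaria parasites in RPMI 1640/Albumax erythrocyte culture, 37 C and 5% CO2. Inhibition is inferred from decreased luminescence after adding detection reagent.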
# Pf growth 96h: inhibits malaria parasite growth, 96 h; hit rate 6.9% among 320,000; P. falciparum luciferase reporter growth, 96 h; AID 504834; Potency, µM (series often up to 28.7 µM), actives largely listed as inhibitors; active means well fitted inhibition curve with a large enough effect; inconclusive means small, poorly fitted or top-dose-only effect, or another doubt; inactive means no such curve, though single readings can be large or run the other way
#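 Erythrocytes infected with luciferase-expressing P. falciparum were dispensed at 2% hematocrit and 0.05% parasitemia (final), then incubated with compounds 96 hours at 37 C in 5% CO2. Luminescence after detection reagent addition reported growth.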
# NS1 inh: inhibitors of influenza NS1 protein function. Potency, µM (top dose mostly 46.1 µM). hit rate 0.4% among 270,000; further: actives are rising curves; nearly all actives have a fitted effect of over 50% in size
#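 Recovery from NS1-induced slow growth read by OD600 in budding yeast switched to galactose assay medium (pH 6.0, -URA) at 1:100 dilution. Compound 23 nl per well; the matching strain lacking NS1 serves as control.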
# RE007 growth inh: less growth of the S. pombe RE007 Vpr strain. S. pombe RE007 Vpr strain, BacTiter-Glo ATP luminescence, 24 h. Potency, µM (doses to about 92.2 µM), usual class: inhibitors. hit rate 0.21% among 360,000. AID 651644; active means well fitted falling curve with a large enough effect; inconclusive means small, poorly fitted or top-dose-only effect; inactive means no such curve, though single readings can be large or run the other way; further: nearly all actives have a fitted effect of over 50% in size
#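 Fission yeast strain RE007, carrying one chromosomally integrated HIV-1 vpr copy, was seeded at OD 0.01 in PMG+AL medium with 23 nL pinned compound. After 24 h at 30 °C and 99% humidity, viability was read by BacTiter-Glo luminescence.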
# SARS PLpro yeast: blocks SARS-CoV papain-like protease in a yeast assay; AID 485353; Potency, µM (top dose mostly 32.9 µM), actives largely listed as activators; S. cerevisiae expressing SARS-CoV PLpro, growth rescue; hit rate 0.19% among 330,000; further: nearly all actives have a fitted effect of over 55% in size
# Hits are given with their value; . = inactive; ? = inconclusive; / = not tested or not shown; [ ] = dose if it differs, or a comment. Unless noted, the call rests on the fitted dose curve.
SMILES,Pf growth 48h,Pf growth 96h,NS1 inh,RE007 growth inh,SARS PLpro yeast
O=C(Nc1cccc(OC(F)(F)F)c1)C1Cc2c(-c3cccc(F)c3)ccnc2O1 (stereo unspecified),/,/,/,.[18.4 µM],/
CCOc1ccc(C(C)NC(=S)NC2CCCCC2)cc1 (stereo unspecified),?,?,.,.,.
Cc1ccccc1/C=C/c1cccc[n+]1C,4.7µM,?,.,.,.
c1ccc(OCCOc2ccccc2-c2nnco2)cc1,.,5.2µM,.,.,.
CC(C)(C)c1ccc(C(=O)NCCC(=O)Nc2cc(Cl)ccc2N2CCOCC2)cc1,13µM,?,/,.,.
CCc1ccc(C(=O)COC(=O)c2ccc(Cl)nc2)cc1,.,.,/,.,.
O=C(c1ccccc1)c1ccc(OCC(O)CN2CCN(S(=O)(=O)N3CCCCC3)CC2)cc1 (stereo unspecified),/,5.2µM,.,.,.
COc1ccc(C23CC4CC(CC(C(=O)O)(C4)C2)C3)c(F)c1,.,.,.,.,.
O=C(CSc1nncs1)N1c2ccccc2Sc2ccccc21,13.1µM,/,.,.,.
O=C1CC(c2cccc(O)c2)Oc2ccccc21 (stereo unspecified),.,.,/,.,.
Cc1nc(C(F)(F)F)ccc1C(=O)N1CCC1(C)C(=O)NCc1ccc(Cl)cc1 (stereo unspecified),/,/,/,.,/
CC1C(=O)N2CCCc3cc(NC(=O)COc4ccc(Cl)cc4)cc1c32 (stereo unspecified),?,15µM,/,.,.
COc1cccc(C(=O)NNC(=O)c2ccc(NS(=O)(=O)c3cccs3)cc2)c1OC,2.94µM,2.08µM,/,.,.
CC(C)(C)N1CC(C(=O)Nc2ccc(C(N)=O)cc2)CC1=O (stereo unspecified),/,/,/,.,/
CN(Cc1ccccc1)c1nc2c(c(=O)[nH]c(=O)n2C)n1CCOc1ccccc1,9.28µM,?,.,.,.
CCOC(=O)C1=C(COC(=O)COc2ccc(Br)cc2)NC(=O)NC1C (stereo unspecified),.,.,/,.,.
COc1ccc2cc(C3c4cc(OC)c(OC)cc4CCN3C(=O)c3ccco3)c(=O)[nH]c2c1 (stereo unspecified),5.2µM,.,.,.,.
O=C(NNc1c(Cl)cccc1Cl)c1ccno1,.,.,.,.,.
CC(C)(C)c1ccc(O)c(N=Cc2cc(Br)ccc2O)c1,10.4µM,.,.,.,.
CCC(=O)N1CCN(c2ccc(NC(=O)c3ccc([N+](=O)[O-])o3)cc2)CC1,10µM,.,.,.,.
Cc1c(C(=O)N2CCC(C(N)=O)CC2)oc2ccc(Br)cc12,.,.,/,.,.
Cn1c(=O)[nH]c(=O)c2c1nc(CN1CCN(c3cccc(Cl)c3)CC1)n2CCCc1ccccc1,9.28µM,.,.,.,.
COc1ccc(S(=O)(=O)N2CCOCC2)cc1NC(=O)c1ccc(=O)[nH]c1,?,.,/,.,.
O=C(C(=Cc1ccccc1)CN1CCCCC1)c1ccccc1,/,/,/,.,/
O=C(Cc1ccc(Cl)c(Cl)c1)Nc1ccc2[nH]c(=O)[nH]c2c1,.,.,/,.,.
SMILES,Pf growth 48h,Pf growth 96h,NS1 inh,RE007 growth inh,SARS PLpro yeast
NS(=O)(=O)c1ccc(CNS(=O)(=O)Cc2ccc(Cl)cc2)cc1,.,?,.,.,.
COC(=O)Cc1ccc(OC(=O)c2cccc(S(=O)(=O)N3CCN(C)CC3)c2)cc1,.,.,/,.,.
N#Cc1c(N)n(CCc2ccc(F)cc2)c2nc3ccccc3nc12,/,0.33µM,.,.,.
COc1ccc(-c2cnc(SCC(=O)Nc3nc(C(C)(C)C)cs3)n2Cc2ccco2)cc1,13µM,?,.,.,.
COc1cc2ncnc(NCc3cccs3)c2cc1OC,?,.,.,.,.
C[C@@H]1C[C@H]2[C@@H]3C[C@H](F)C4=CC(=O)C=C[C@]4(C)[C@@]3(Cl)[C@@H](O)C[C@]2(C)[C@H]1C(=O)COC(=O)C(C)(C)C,1.04µM,.,/,.[18.4 µM],/
Cc1c(Cl)cccc1-n1c(SCC(=O)NCc2cccs2)nnc1-c1ccncc1,?,?,.,.,.
CCOC(=O)c1ccc(Oc2coc3cc(O)ccc3c2=O)cc1,.,2.9µM,.,.,.
CC(=O)N1CCN(S(=O)(=O)c2cccc(C(=O)Nc3ccccc3N3CCOCC3)c2)CC1,.,?,.,.,.
COc1ccc(NC(=O)CN(C)S(=O)(=O)c2ccc3c(c2)c(=O)n(C)c(=O)n3C)cc1,.,13.1µM,.,.,.
COc1ccccc1Nc1nc(-c2ccccc2)nc2ccccc12,.,.,.,.,.
CCN(CC)S(=O)(=O)c1ccc(C)c(NC(=O)CSc2nc3ccccc3[nH]2)c1,?,?,.,.,.
CCCCc1ccc(/C=C2/C(=O)ON=C2c2ccccc2)s1,.,10.4µM,.,.,.
Cc1ccc(S(=O)(=O)N2CCN(C)CC2)c(C)c1,.,2.6µM,.,.,.
CC(C)n1cnnc1SCC(=O)NNC(=O)COc1ccc(Cl)cc1,.,.,/,.,.
Cc1ccc(NC(=O)CN2CCC(NC(=O)C3CCCCC3)CC2)c(Br)c1,.,11.7µM,.,.,.
Nc1nn(S(=O)(=O)c2ccccc2)cc1-c1cccc([N+](=O)[O-])c1,10µM,.,/,.,.
COCCN(CCOC)Cc1cc(=O)oc2cc3c(cc12)CCC3,.,.,.,.,.
COc1ccc2nc(C)cc(N3CCN(S(=O)(=O)c4ccccc4F)CC3)c2c1,?,9.3µM,/,.,.
CCOC(=O)c1cnn(C)c1NC(=O)c1ccc(Cl)cc1Cl,.,?,.,.,.
C#CCn1c(=NC(=O)CN2C(=O)CCC2=O)sc2cc(S(N)(=O)=O)ccc21,.,.,.,.,.
Cc1cc(C(=O)CSc2n[nH]c(N)n2)c(C)n1-c1ccc2c(c1)OCO2,.,12µM,.,.,.
Cc1cccc(-c2nnc(SCc3cc(=O)[nH]c4ccccc34)n2C)c1,13µM,?,.,.,.
O=C(Oc1c(CN2CCOCC2)cc(Cl)c2cccnc12)c1cccs1,2.62µM,0.738µM,/,.,?
O=C(CSc1nc(Cc2ccccc2)nc2ccccc12)c1ccc2c(c1)OCCO2,9.3µM,?,.,.,.
SMILES,Pf growth 48h,Pf growth 96h,NS1 inh,RE007 growth inh,SARS PLpro yeast
COc1cc(NC(=O)COc2ccccc2Cl)ccc1NC(=O)c1cccs1,.,.,.,.,.
O=C(CCC(=O)c1ccc(Oc2ccccc2)cc1)Nc1ccc(C(=O)O)cc1,.,?,.,.,.
CCc1cccc(C)c1NC(=O)COC(=O)c1c2c(nc3ccccc13)/C(=C\c1cccs1)CCC2,13.1µM,10.4µM,.,.,.
Cc1cccc(NS(=O)(=O)c2ccc(C(=O)NCCCN3CCCC3=O)cc2)c1C,?,?,/,.,?
CCCC(c1cc(C(C)(C)C)c(O)cc1C)c1cc(C(C)(C)C)c(O)cc1C,/,/,.,/,/
COC(=O)c1ccc(CN2C(=O)C3CCCCC3C2=O)o1 (stereo unspecified),3.3µM,.,.,.,.
O=Nc1c(O)n(Cc2ccc(Cl)cc2Cl)c2ccccc12,?,8.3µM,.,22µM,.
